Records with an inconclusive call do not appear. Activity calls are given as the source filed them. The calls were made as follows: active = hit-call score of the fitted dose curve at least 0.9, where 1 is the maximum; inconclusive = response in the unintended direction; inactive = score below 0.9.
test system: not listed separately; test: Tanguay_ZF_120hpf_TRUN_legacy: (Legacy) Oregon State University Tanguay Lab 120 Hour Post-fertilization zebrafish Assay for Truncated Body (AID 2283655)
Procedure, shortened: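 Single dechorionated zebrafish embryos received test chemical from 6 hpf in 0.64% DMSO, kept at 28C. At 120 hpf, brightfield inspection noted any truncated body.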

Chain of Broad substrate specificity ATP-binding cassette transporter ABCG2 (Homo sapiens) (Q9UNQ0 whole entry, looked up): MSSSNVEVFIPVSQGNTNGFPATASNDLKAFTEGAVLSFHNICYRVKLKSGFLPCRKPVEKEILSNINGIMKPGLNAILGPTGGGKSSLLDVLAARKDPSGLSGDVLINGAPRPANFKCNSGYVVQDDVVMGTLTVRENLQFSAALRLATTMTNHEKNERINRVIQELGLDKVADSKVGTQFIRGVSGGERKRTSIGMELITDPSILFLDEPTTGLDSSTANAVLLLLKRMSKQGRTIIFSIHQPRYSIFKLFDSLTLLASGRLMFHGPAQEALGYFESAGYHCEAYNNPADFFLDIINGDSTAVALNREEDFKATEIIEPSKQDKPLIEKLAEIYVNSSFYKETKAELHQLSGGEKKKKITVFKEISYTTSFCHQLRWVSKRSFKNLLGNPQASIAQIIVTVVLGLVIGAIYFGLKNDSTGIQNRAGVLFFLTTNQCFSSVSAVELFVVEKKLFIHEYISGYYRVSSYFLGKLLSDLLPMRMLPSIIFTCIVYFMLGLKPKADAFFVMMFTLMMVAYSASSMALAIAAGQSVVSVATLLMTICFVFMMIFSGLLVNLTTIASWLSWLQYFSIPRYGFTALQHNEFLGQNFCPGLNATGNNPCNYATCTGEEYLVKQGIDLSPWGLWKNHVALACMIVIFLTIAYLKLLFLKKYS

Structure (SMILES) | outcome | AC50
N[C@@H](Cc1cc(I)c(Oc2ccc(O)c(I)c2)c(I)c1)C(=O)O | inactive | –
c1ccc2[nH]c(-c3cscn3)nc2c1 | inactive | –
COc1c(Cl)ccc(Cl)c1C(=O)O | inactive | –
CCCCCOC(=O)COc1cc(N2C(=O)C3=C(CCCC3)C2=O)c(F)cc1Cl | inactive | –
CSC(=O)c1cccc2nnsc12 | inactive | –
O=C(O)C1(C(=O)Nc2ccc(Cl)cc2Cl)CC1 | inactive | –
CCCN(CCC)C(=O)SCC | inactive | –
CCCCC(CC)CN1C(=O)C2C3C=CC(C3)C2C1=O (stereo not given) | inactive | –
Cc1nn(C)c(Oc2ccccc2)c1C=NOCc1ccc(C(=O)OC(C)(C)C)cc1 | inactive | –
CCCCOC(=O)[C@@H](C)Oc1ccc(Oc2ccc(C(F)(F)F)cn2)cc1 | inactive | –
O=C(c1ccc(O)cc1O)c1ccc(O)cc1O | inactive | –
OB(O)O | inactive | –
Oc1ccc(C(c2ccc(O)cc2)C(Cl)(Cl)Cl)cc1 | – | 69.5 µM (active)
CC(C)(C)[C@@H](O)[C@@H](Cc1ccc(Cl)cc1)n1cncn1 | inactive | –
COC(=O)CSc1cc(N=c2sc(=O)n3n2CCCC3)c(F)cc1Cl | inactive | –
CCOC(=O)C(C)Oc1ccc(Oc2nc3ccc(Cl)cc3o2)cc1 (stereo not given) | inactive | –
CCOC(=O)COc1cc(-n2ncc(C(F)(F)F)c(C)c2=O)c(F)cc1Cl | inactive | –

test system: not listed separately; test: Tanguay_ZF_120hpf_NC_legacy: (Legacy) Oregon State University Tanguay Lab 120 Hour Post-fertilization zebrafish Assay for Notochord and Tail Malformation (AID 2283656)
Procedure, shortened: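 Dechorionated Tropical 5D wild-type zebrafish embryos, one per well from 6 hpf, statically exposed to 120 hpf at 28C in 0.64% DMSO final. Notochord distortion scored present/absent by brightfield; dead embryos excluded.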

Structure (SMILES) | outcome
c1ccc2[nH]c(-c3cscn3)nc2c1 | inactive
COc1c(Cl)ccc(Cl)c1C(=O)O | inactive
CCCCOC(=O)C(C)Oc1ccc(Oc2ccc(C(F)(F)F)cn2)cc1 (stereo not given) | inactive
CCCCCOC(=O)COc1cc(N2C(=O)C3=C(CCCC3)C2=O)c(F)cc1Cl | inactive
CCCOC(=O)c1ccc(C(=O)OCCC)nc1 | inactive
CSC(=O)c1cccc2nnsc12 | inactive
O=C(O)C1(C(=O)Nc2ccc(Cl)cc2Cl)CC1 | inactive
CCCN(CCC)C(=O)SCC | inactive
CCOC(=O)NCCOc1ccc(Oc2ccccc2)cc1 | inactive
CCCCC(CC)CN1C(=O)C2C3C=CC(C3)C2C1=O (stereo not given) | inactive
O=C(c1ccc(O)cc1O)c1ccc(O)cc1O | inactive
OB(O)O | inactive
Oc1ccc(C(c2ccc(O)cc2)C(Cl)(Cl)Cl)cc1 | inactive
CC(C)(C)[C@@H](O)[C@@H](Cc1ccc(Cl)cc1)n1cncn1 | inactive
COC(=O)CSc1cc(N=c2sc(=O)n3n2CCCC3)c(F)cc1Cl | inactive
C#C[C@]1(O)CC[C@H]2[C@@H]3CCC4=CC(=O)CC[C@@H]4[C@H]3CC[C@@]21CC | inactive
CCOC(=O)C(C)Oc1ccc(Oc2nc3ccc(Cl)cc3o2)cc1 (stereo not given) | inactive
CCOC(=O)COc1cc(-n2ncc(C(F)(F)F)c(C)c2=O)c(F)cc1Cl | inactive
CCCOC(=O)NCCCN(C)C | inactive

read-out: Broad substrate specificity ATP-binding cassette transporter ABCG2 (Homo sapiens) (UniProt Q9UNQ0); test: CLD_ABCG2_6hr: CellzDirect (CLD) Gene Expression Assay for ABC Transporter (ABCG2) at 6 hours (AID 2283660)
Procedure, shortened: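 Primary human hepatocytes dosed daily with chemicals at multiple concentrations (0.2% DMSO vehicle), harvested 6 h after dosing. ABCG2 mRNA induction read by quantitative nuclease protection assay (qNPA) chemiluminescence; gain of signal fitted against DMSO baseline.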

Structure (SMILES) | outcome
CCC(O)=C1C(=O)CC(C(=O)O)CC1=O (stereo not given) | inactive
COC(=O)c1cccc(C)c1S(=O)(=O)NC(=O)Nc1nc(OCC(F)(F)F)nc(N(C)C)n1 | inactive
CCOC(=O)[C@H](C)Oc1ccc(Oc2nc3ccc(Cl)cc3o2)cc1 | inactive
CCCCCOC(=O)COc1cc(N2C(=O)C3=C(CCCC3)C2=O)c(F)cc1Cl | inactive
CCCOC(=O)c1ccc(C(=O)OCCC)nc1 | inactive
O=C(O)C1(C(=O)Nc2ccc(Cl)cc2Cl)CC1 | inactive
COC(=O)c1c(Cl)nn(C)c1S(=O)(=O)NC(=O)Nc1nc(OC)cc(OC)n1 | inactive
CCCN(CCC)C(=O)SCC | inactive
CCCCC(CC)CN1C(=O)C2C3C=CC(C3)C2C1=O (stereo not given) | inactive
Cc1nn(C)c(Oc2ccccc2)c1C=NOCc1ccc(C(=O)OC(C)(C)C)cc1 | inactive
CCCCOC(=O)[C@@H](C)Oc1ccc(Oc2ccc(C(F)(F)F)cn2)cc1 | inactive
C#CCOC(=O)[C@@H](C)Oc1ccc(Oc2ncc(Cl)cc2F)cc1 | inactive
OB(O)O | inactive
CC(C)(C)[C@@H](O)[C@@H](Cc1ccc(Cl)cc1)n1cncn1 | inactive
COC(=O)CSc1cc(N=c2sc(=O)n3n2CCCC3)c(F)cc1Cl | inactive
CCCOC(=O)NCCCN(C)C | inactive

read-out: xenobiotic metabolism (CYP1A1), CYP1A1 (gene 1543); test: CLD_CYP1A1_6hr: CellzDirect (CLD) Gene Expression Assay for xenobiotic metabolism (CYP1A1) at 6 hours (AID 2283661);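 as to AC50: potency for transcript induction above DMSO vehicle baseline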
Procedure, shortened: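 Primary human hepatocytes from two donors, compound versus 0.2% DMSO vehicle. CYP1A1 mRNA measured 6 h after dosing by quantitative nuclease protection assay with chemiluminescent read-out; induction fitted relative to DMSO, cytotoxicity flagged by microscopy.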

Structure (SMILES) | outcome | AC50
CCC(O)=C1C(=O)CC(C(=O)O)CC1=O (stereo not given) | inactive | –
COC(=O)c1cccc(C)c1S(=O)(=O)NC(=O)Nc1nc(OCC(F)(F)F)nc(N(C)C)n1 | – | 5.2 µM (active)
c1ccc2[nH]c(-c3cscn3)nc2c1 | – | 3.15 µM (active)
CCOC(=O)[C@H](C)Oc1ccc(Oc2nc3ccc(Cl)cc3o2)cc1 | – | 3.97 µM (active)
COc1c(Cl)ccc(Cl)c1C(=O)O | inactive | –
CCCCOC(=O)C(C)Oc1ccc(Oc2ccc(C(F)(F)F)cn2)cc1 (stereo not given) | inactive | –
COC(=O)c1ccc(CNS(C)(=O)=O)cc1S(=O)(=O)NC(=O)Nc1nc(OC)cc(OC)n1 | inactive | –
COC(=O)c1ccccc1S(=O)(=O)NC(=O)Nc1nc(OC(F)F)cc(OC(F)F)n1 | inactive | –
CCCCCOC(=O)COc1cc(N2C(=O)C3=C(CCCC3)C2=O)c(F)cc1Cl | – | 20 µM (active)
CSC(=O)c1cccc2nnsc12 | – | 20 µM (active)
O=C(O)C1(C(=O)Nc2ccc(Cl)cc2Cl)CC1 | inactive | –
COc1nc(C)nc(NC(=O)NS(=O)(=O)c2ccccc2OCCCl)n1 | inactive | –
COC(=O)c1c(Cl)nn(C)c1S(=O)(=O)NC(=O)Nc1nc(OC)cc(OC)n1 | – | 0.696 µM (active)
CCCN(CCC)C(=O)SCC | inactive | –
CCOC(=O)NCCOc1ccc(Oc2ccccc2)cc1 | inactive | –
CCCCC(CC)CN1C(=O)C2C3C=CC(C3)C2C1=O (stereo not given) | – | 6.62 µM (active)
CCCCOC(=O)[C@@H](C)Oc1ccc(Oc2ccc(C(F)(F)F)cn2)cc1 | – | 20 µM (active)
Oc1ccc(C(c2ccc(O)cc2)C(Cl)(Cl)Cl)cc1 | – | 0.0522 µM (active)
CC(C)(C)[C@@H](O)[C@@H](Cc1ccc(Cl)cc1)n1cncn1 | – | 1.9 µM (active)
COC(=O)CSc1cc(N=c2sc(=O)n3n2CCCC3)c(F)cc1Cl | – | 2.66 µM (active)
CCOC(=O)C(C)Oc1ccc(Oc2nc3ccc(Cl)cc3o2)cc1 (stereo not given) | inactive | –
CCOC(=O)COc1cc(-n2ncc(C(F)(F)F)c(C)c2=O)c(F)cc1Cl | inactive | –
CCCOC(=O)NCCCN(C)C | inactive | –

Reference: PubChem BioAssay (EPA / NIEHS)
